From PubChem BioAssay
This excerpt belongs to a sample that is enriched for hits.
RmlCD inh 1536 – inhibitors of Mycobacterium tuberculosis RmlC and RmlD coupled enzymes; P9WH09+P9WH11; RmlC+RmlD coupled enzyme assay, percent inhibition; primary screen in compound mixtures; inhibition, % at 3.6 µM; 0.03% of 160,000 active; AID 1533; in the data active means inhibition mostly above about 34%, no sharp cut-off
Target sequence (P9WH09 whole entry, looked up): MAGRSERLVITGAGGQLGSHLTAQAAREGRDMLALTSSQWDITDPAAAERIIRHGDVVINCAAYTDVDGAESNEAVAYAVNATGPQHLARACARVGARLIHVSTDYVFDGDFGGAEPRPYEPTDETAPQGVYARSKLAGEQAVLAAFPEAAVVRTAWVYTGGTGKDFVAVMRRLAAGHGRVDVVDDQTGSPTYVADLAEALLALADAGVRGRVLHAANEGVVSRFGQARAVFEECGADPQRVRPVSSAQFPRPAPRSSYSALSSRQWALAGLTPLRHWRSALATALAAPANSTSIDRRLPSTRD
Target sequence (P9WH11 whole entry, looked up): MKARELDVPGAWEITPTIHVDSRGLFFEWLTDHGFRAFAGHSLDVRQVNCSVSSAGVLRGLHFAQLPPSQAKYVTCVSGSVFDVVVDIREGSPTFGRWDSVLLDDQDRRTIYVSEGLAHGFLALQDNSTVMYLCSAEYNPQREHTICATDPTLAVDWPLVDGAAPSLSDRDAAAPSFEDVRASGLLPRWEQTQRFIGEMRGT
YopH inh – blocks Yersinia enterocolitica YopH tyrosine phosphatase; fluorescence Ex485/Em525; inhibition, % (test concentration not listed); 0.16% of 140,000 active; AID 898; in the data active means inhibition above about 50%
An asterisk follows results filed as active; · = no result shown.

SMILES	RmlCD inh 1536	YopH inh
CCC(C)c1ccccc1NC(=O)COC(=O)c1ccc2[nH]c3c(c2c1)CCCC3 (centres undefined)	-4	-32
COc1ccc(C2c3ccc(O)cc3Oc3ncn4nc(-c5cccnc5)nc4c32)cc1OC (centres undefined)	-8	·
COc1ccc(-c2cc(=NCCC(=O)O)c3cc(C)ccc3o2)cc1	32*	·
O=C1C=C(NCCN2CCOCC2)C(=O)c2cnccc21	·	101*
COC(=O)c1sc(NC(=O)c2c(OC)cccc2OC)c(C#N)c1C	-42	·
COC(=O)C1C(C(C)C)N(c2ccccc2)OC1(C)O (centres undefined)	-4	59*
O=[N+]([O-])c1ccccc1/C=C/C=N/n1c(-c2ccccc2F)n[nH]c1=S	2	·
COCCNC(=S)N(C)C1(c2ccccc2Cl)CCCCC1=O (centres undefined)	8	·
Cc1oc2c(c1C(=O)O)C(=O)c1ccccc1C2=O	-8	·
COc1ccc(-c2cc(=NC(CC(C)C)C(=O)O)c3cc(C)ccc3o2)cc1 (centres undefined)	-9	-10
Cc1cc(=O)oc2ccc(OC(=O)CC(C)C)cc12	16	·
CN(C)c1ccc(NC(=O)CC(NCc2ccccn2)C(=O)O)cc1 (centres undefined)	-4	6
S=c1[nH]nc(-c2ccc(Cl)cc2)n1/N=C/C=C/c1ccco1	60	·
CCn1nnnc1-c1ccc(OC)c(S(=O)(=O)Nc2ccc(C(=O)OC)cc2)c1	0	-7
Cc1ccc2c(C)[nH]c(=O)cc2c1	·	90*
O=C(COC(=O)COc1ccc(Cl)cc1Cl)Nc1cccnc1Cl	·	-9
CSc1nsc(/C=C/Nc2ccc(Cl)cc2)c1C#N	·	56*
COc1cc(OC)c(NC(C)C(=O)N2CCCC2)cc1Cl (centres undefined)	3	·
Cc1oc2c(c1C(=O)c1ccccc1)C(=O)C(=O)c1ccccc1-2	·	89*
Cc1ccc(-c2cc(=O)[nH]c3ccccc23)cc1	·	-43
CCN1C(=O)N(c2cccc3ccccc23)C(C)=CC1(C)C	·	9
O=C(Nc1nnc(C(F)(F)F)s1)c1ccc(N2C(=O)C3C4C=CC(C4)C3C2=O)cc1 (centres undefined)	·	98*
Cc1onc(-c2c(Cl)cccc2Cl)c1C(=O)NCc1ccccn1	-5	-20
CCOC(=O)/C(=C\c1cn(C)c2ccccc12)[N+](=O)[O-]	·	1
CCCNC(=O)NC(=O)CSc1nncs1	12	·
SMILES	RmlCD inh 1536	YopH inh
O=S(=O)(c1ccc2ccccc2c1)N1CCC(c2nc(-c3ccncc3)no2)CC1	·	50*
COc1cc(/C=N/NC(=O)c2ccc(CSc3nc4ccccc4[nH]3)cc2)ccc1O	3	·
CN(C)S(=O)(=O)c1ccc(S(=O)(=O)Nc2ccc3c(c2)oc2ccccc23)cc1	-1	6
Cc1onc(-c2ccccc2)c1C(=O)NCc1ccccn1	-2	53*
COC1=C(Nc2ccc(OC)cc2)C(=O)c2ccccc2C1=O	-12	-19
COc1ccc(C(=O)COC(=O)CNC(=O)c2ccc(OC)cc2)cc1	7	·
CCN1c2ccccc2N(C)C1(C)c1ccccc1 (centres undefined)	0	92*
O=C(Cn1nc(Cc2cccnc2)c2ccccc2c1=O)Nc1ccccc1F	21	·
CCOC(=O)c1ccc(NS(=O)(=O)c2cc(-c3nnnn3C(C)C)ccc2OC)cc1	·	62*
Cc1ccccc1OCCN(C#N)c1nc(N(C)C)nc(N(C)C)n1	-7	·
Cn1c2ccccc2c(=O)n2c(=O)c3ccccc3cc12	·	101*
CCOc1ccc(C(=S)N2CCOCC2)cc1OC	·	50*
CC(C)OC(=O)C1C(=O)CC(C)(O)C(C(=O)OC(C)C)C1c1ccccc1 (centres undefined)	4	·
CCCc1nnc(NC(=O)c2ccc(N3C(=O)C4C5C=CC(C5)C4C3=O)cc2)s1 (centres undefined)	·	-21
O=c1nccc(Nc2ccccc2)[nH]1	-6	·
Nc1cccc(C2=Nc3cccc4cccc(c34)N2)c1	9	62*
COc1ccc2nc3ccccc3nc2c1	-8	·
CC(=O)C(C(C)=O)C1(O)C(=O)c2ccccc2C1=O	7	98*
CCOc1ccc2nc(N(CCN(CC)CC)C(=O)c3cccc([N+](=O)[O-])c3)sc2c1	-12	·
CC(=O)N(C)C1=C(O)c2ccccc2C(=O)C1=O	·	4
CS(=O)(=O)n1nc(-c2ccc(Cl)cc2)nc1N	8	·
COc1ccc(OC)c(-c2c3cc(O)c(=O)cc-3oc3cc(O)c(O)cc23)c1	6	55*
COCCCn1c(=O)/c(=C\c2ccccc2OC(F)F)s/c1=C(/C#N)C(=O)NC(C)C	-8	-16
Fc1ccc(-c2csc3[n+]2CCS3)cc1	·	-9
CC1CN(S(=O)(=O)c2cccc(C(=O)OCc3cc(=O)oc4cc(O)ccc34)c2)CC(C)O1 (centres undefined)	64*	1
SMILES	RmlCD inh 1536	YopH inh
CC(=O)N(C)C1=C(N2CCOCC2)C(=O)c2ccccc2C1=O	·	16
CN(C)c1cccc(C(=O)OCc2cc(=O)oc3cc(O)ccc23)c1	11	10
COc1cc2c(C#N)c(N3CCCC3)nc(N)c2c(N)n1	4	·
CN1C(=O)N(C)C2(c3ccccc3)NC(=O)NC12c1ccccc1 (centres undefined)	-4	-26
COC(=O)CSc1nnc(CNC(=O)c2ccccc2OC)n1C	20	-38
CC(C)(C)N1OC2CC1c1nc3ccccc3n1C2 (centres undefined)	4	·
Cc1c(Cl)c(=O)oc2cc(OC(C)C)ccc12	·	-15
Cc1ccc(NC2=C(N3CCOCC3)C(=O)c3ccccc3C2=O)cc1	-6	89*
COC(=O)/C(=C/Nc1cccc2ccccc12)[N+](=O)[O-]	100*	-17
COc1ccc2c(c1)CCc1cc(C(=O)N3CCN(c4ccc(N5CCOCC5)nn4)CC3)sc1-2	-19	76*
O=C(NCCN1CCOCC1)c1ccncc1	-6	-31
CC(C)c1nc2ccc(Br)cn2c1NC1CCCC1	-11	·
O=C(CSc1ccccc1)NCCSCc1ccccc1	-6	-10
O=C(O)c1ccccc1SCC(=O)N1CCCCC1	12	-31
CC(=O)c1cccc(CN2CCCC(CCC(=O)NCc3ccc(F)c(F)c3)C2)c1 (centres undefined)	-2	·
COC(=O)CSc1nnc(CNC(=O)c2cccc(C)c2)n1-c1ccccc1OC	·	76*
Cc1ccc(NC2=C(Cl)C(=O)c3ccccc3C2=O)cc1	-1	3
COc1ccc(NCc2ccc([N+](=O)[O-])s2)c(OC)c1	-10	76*
CCCCOC(=O)C1=C(C)NC2(O)c3ccccc3C(=O)C12O (centres undefined)	10	67*
CC1=C(C(=O)OC(C)(C)C)C(c2cccs2)NC(=O)N1 (centres undefined)	13	-5
Cc1cc(=O)oc2cc(NS(=O)(=O)c3ccccc3)ccc12	43*	·
O=C1Cc2ccccc2C(=O)N1CCc1ccccc1	8	100*
COC(=O)CC1C(=O)NCCN1C(=S)NC(=O)c1sc2ccccc2c1Cl (centres undefined)	-4	·
CCCc1c(C(=O)Nc2cc(C)on2)cnn1-c1ccccc1	-7	·
CC(=O)c1ccc(NC2=C(N3CCOCC3)C(=O)c3ccccc3C2=O)cc1	2	99*
Cc1cc(C)c(COc2ccc(/C=N/n3c(C)n[nH]c3=S)cc2)c(C)c1	·	-20
Cn1c(N)c(C(=O)COC(=O)[C@@H]2CCCN2S(=O)(=O)c2ccc(Cl)cc2)c(=O)n(C)c1=O	10	·
COC(=O)c1nc(-c2ccc3c(n2)C(=O)C(N)=C(OC)C3=O)c(N)c(-c2ccc(OC)c(OC)c2O)c1C	-13	·
CN(CCC#N)C(=O)COC(=O)c1ccccc1OCc1ccccc1Cl	1	·
